Assay outcomes as filed in PubChem.
A selection: hits, their analogues and other compounds. The true share with any hit is near 4.8%.
ssDAF-12 act = activators of S. stercoralis DAF-12 nuclear receptor; HEK293 ssDAF-12/GRIP1 lit1-tk-luc reporter, luminescence; % of 3 µM dafachronic acid response; activation, % at 6.8 µM; hit rate 1% among 370,000;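 active = activation above the mean over all tested compounds plus 3 SD, cut at about 0.9% in these data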;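 also: 0% = DMSO-only wells and 100% = 3 µM delta7-dafachronic acid wells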
hgDAF12 agonist = agonists of H. glycines DAF-12 nuclear receptor | activation, % at 6.8 µM | HEK293 GAL4-hgDAF12 UAS-luciferase reporter, agonist luminescence; normalized to butyrate control | AID 687014 | hit rate 1.8% among 370,000;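 active = activation above a cutoff set at the mean of all screened compounds plus 3 SD, cut at about 10% in these data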;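 also: 0% = DMSO wells and 100% = sodium butyrate wells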
hcDAF12 agonist = activators of H. contortus DAF-12 nuclear receptor | HEK293 hcDAF-12 lit1-tk-luc reporter, luminescence; 0% DMSO, 100% Δ7-dafachronic acid | activation, % at 6.8 µM | hit rate 1.4% among 370,000;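 active = activation above the mean of all tested compounds plus 3 SD, cut at about 5.5% in these data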;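 also: 100% = response to 3 µM Δ7-dafachronic acid high control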
SMARCA2 activ = activators of SMARCA2 function | MG213 cells, MMTV-luciferase reporter, dexamethasone, overnight | activation, % at 9.1 µM | hit rate 1% among 370,000; in the data active = activation above about 7.8%;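 also: 0% = vehicle wells and 100% = reference activator wells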
DAX1 inh-1 = inhibits human nuclear receptor DAX1; P51843; HEK293 Gal4-DAX1 luciferase reporter, luminescence; inhibition, % at 6.75 µM; hit rate 0.99% among 340,000;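 active = inhibition above the mean over all tested compounds plus 3 SD, cut at about 4.2% in these data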;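 also: 0% = DAX1-transfected cells with DMSO and 100% = empty-vector control cells with DMSO; inhibition shows as a rise in luminescence from relieved DAX1 repression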
Target sequence (P51843 207-470 limits assumed): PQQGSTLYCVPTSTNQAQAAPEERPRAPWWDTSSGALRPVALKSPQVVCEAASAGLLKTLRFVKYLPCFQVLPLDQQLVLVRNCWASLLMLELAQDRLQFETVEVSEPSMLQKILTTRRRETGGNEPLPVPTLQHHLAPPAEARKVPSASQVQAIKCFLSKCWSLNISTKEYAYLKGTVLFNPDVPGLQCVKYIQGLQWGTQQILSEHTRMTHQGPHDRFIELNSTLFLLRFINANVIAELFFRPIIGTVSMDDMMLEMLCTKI
DAX1 inh-2 = DAX1 (NR0B1) inhibition, primary screen; HEK293T StAR-luciferase reporter, SF-1/DAX-1 repression relief; inhibition, % at 6.8 µM; hit rate 1.1% among 370,000;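 active = inhibition above the mean over all tested compounds plus 3 SD, cut at about 3.6% in these data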;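 also: 0% = DAX-1 cells with DMSO and 100% = cells lacking DAX-1 with DMSO; higher inhibition means more luminescence from relief of DAX-1 repression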
SMARCA2 act conf = confirmation of SMARCA2 (BRM) function activators; hit rate 30% among 3,500; activation, % at 9.1 µM; MG213 cells, MMTV-luciferase with dexamethasone, luminescence, overnight; MG213 cells expressing E1A, Rb sequestered; DMSO wells 0%, reference activator 100%; shares compounds with SMARCA2 activ;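 active = activation above its plate's cutoff, the mean activation of tested wells plus 3 SD, cut at about 7.9% in these data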
VP16 Luc act = activates GAL4-VP16 luciferase, flagging SMARCA2 activator hits. shares compounds with SMARCA2 activ. HEK293 GAL4-VP16 pG5luc reporter, luciferase luminescence; scaled: DMSO wells 0%, SAHA wells 100%. activation, % at 9.1 µM. hit rate 41% among 3,500;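 active = activation above the solvent-only control well mean plus 3 SD, averaged across control plates, cut at about 5.2% in these data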
Numbers without * were called inactive; nt = no result given.

SMILES | ssDAF-12 act | hgDAF12 agonist | hcDAF12 agonist | SMARCA2 activ | DAX1 inh-1 | DAX1 inh-2 | SMARCA2 act conf | VP16 Luc act
CCc1ccc(C(=O)Nc2cccc(-c3nn[nH]n3)c2)s1 | -1 | 0 | -1 | 9.2* | 0 | 0 | -1 | 2
CC(=O)c1ccc(NC(=O)c2cc(Cl)sc2Cl)cc1 | 1.4* | 12* | 4 | 9.3* | 1 | 3 | 6 | 7.5*
O=C(CCc1ccccc1)Nc1ccccc1[N+](=O)[O-] | -1 | 8 | 0 | 8.2* | 3 | 2 | 15* | 5.3*
CSc1ccccc1C(=O)Nc1cc(C)cc(C)c1 | -1 | 2 | -3 | 9.3* | -1 | 0 | 5 | 1
O=C(Nc1ccc(C(F)(F)F)cc1)OC1CC2CC1[C@H]1CCCCN1C2 (some centres not stated) | -1 | 3 | -1 | -1 | nt | -1 | nt | nt
CCOC(=O)C1=C(C)N(CC)C(=S)NC1c1ccccc1OC(F)F (configuration not stated) | -2 | -1 | -1 | 1 | 1 | 0 | nt | nt
Nc1cc(=O)[nH]c(SCC(=O)Nc2nnc(-c3ccccc3)s2)n1 | 0 | 5 | -2 | 1 | 0 | 0 | nt | nt
Cc1cc(C)cc(NC(=O)CN(C)CC(=O)N(CC(C)C)c2c(N)n(CC(C)C)c(=O)[nH]c2=O)c1 | 0 | -1 | 0 | 1 | 0 | 0 | nt | nt
CC1=C(C(=O)Nc2ccccn2)C(c2ccc(N(C)C)cc2)n2ncnc2N1 (configuration not stated) | 0 | 11* | 4 | 8.1* | 0 | 2 | 1 | -1
CSc1nc2ccccc2cc1/C=C(\C#N)c1ccccc1 | -1 | -2 | -1 | 0 | 0 | -1 | nt | nt
CCN(CC)C(=N)/C(C#N)=N/Nc1ccccc1 | -1 | 0 | 1 | 13* | nt | 1 | 7 | 1
COc1cc(C)ccc1OCCCOc1ccccc1Cl | 0 | 9 | 1 | 9.5* | 3 | 1 | 13* | 8.9*
COC(=O)[C@]12CCCCC=C1N(Cc1ccco1)C(=O)[C@H](CC(=O)N1CCN(C(=O)C3CC3)CC1)C2 | -1 | -3 | 0 | 1 | nt | 0 | nt | nt
COc1nc(-c2ccc(C)cc2)ccc1-c1noc(-c2ccco2)n1 | -1 | 2 | 0 | 0 | 1 | -1 | nt | nt
Cc1ccc(-c2nnc(-c3cc(C)on3)o2)cc1 | 0 | 12* | 3 | 9.0* | 4 | 2 | 7 | 9.2*
COc1cc(OC)cc(-c2nnc(SCC(=O)NCc3cccs3)o2)c1 | -1 | -1 | 0 | -2 | 1 | 0 | nt | nt
O=C(CNC(=O)c1ccc(Br)cc1)N/N=C/c1cccnc1 | -2 | -3 | -2 | 10* | 0 | 0 | 1 | 1
C[C@H](CO)N1C[C@H](C)[C@@H](CN(C)C(=O)CCC(F)(F)F)OCc2cn(nn2)CCCC1=O | 0 | -1 | 0 | 8.4* | nt | 0 | 0 | 1
CSCCC1NC2(C(=O)Nc3c(Cl)cccc32)[C@@H]2C(=O)N(C3CCCC3)C(=O)[C@H]12 (some centres not stated) | -1 | -1 | 1 | 1 | 0 | 1 | nt | nt
Cc1ccc(NC(=O)C2CC(=O)N(C(C)C)C2)cc1Cl (configuration not stated) | -2 | -2 | 0 | 8.3* | 2 | 0 | 1 | 0
CCCCn1c(N)c(N(CCOC)C(=O)COC(=O)CSc2cc(C)c3ccccc3n2)c(=O)[nH]c1=O | -1 | 3 | 1 | 0 | 4 | -1 | nt | nt
O=C(CSc1n[nH]c(-c2cccs2)n1)NCc1cccs1 | 0 | -1 | 1 | -8 | 0 | 0 | nt | nt
O=c1[nH]c2ccccc2nc1Cc1ccccc1 | -2 | -2 | 2 | 0 | -1 | 0 | nt | nt
Cc1cc(C)c2[nH]c(C(=O)Nc3ccc4c(c3)OCO4)cc2c1 | -2 | 4 | -1 | 8.0* | -1 | 0 | 0 | 3
CC(NS(=O)(=O)c1ccc(Cl)cc1)C(c1cccs1)N1CCN(C)CC1 (configuration not stated) | -1 | -2 | 0 | 0 | 1 | 1 | nt | nt
SMILES | ssDAF-12 act | hgDAF12 agonist | hcDAF12 agonist | SMARCA2 activ | DAX1 inh-1 | DAX1 inh-2 | SMARCA2 act conf | VP16 Luc act
COc1ccc(S(=O)(=O)N2CCOCC2)cc1NC(=O)CCCOc1ccccc1 | -1 | -1 | -1 | 1 | 0 | 0 | nt | nt
CC(C)CCN1CC(C(=O)NCCC2=CCCCC2)CC1=O (configuration not stated) | -1 | -1 | 1 | 8.1* | 0 | 2 | 2 | 2
O=S(=O)(c1ccc(F)cc1)N1CCc2ccccc21 | -1 | 0 | -1 | 2 | 1 | 0 | nt | nt
Cc1ccc(NC(=O)C2CC(=O)N(C(C)C)C2)cc1C (configuration not stated) | -1 | -3 | -1 | -2 | 1 | 0 | nt | nt
COc1ccccc1-c1csc(C(NC(C)=O)c2cccc(F)c2)n1 (configuration not stated) | -1 | 2 | 0 | 8.4* | nt | 2 | 3 | 1
CCSc1nc2ccccc2n1Cc1cccc([N+](=O)[O-])c1 | -1 | -1 | -3 | -2 | -2 | -1 | nt | nt
O=C(/C=C/c1ccc(S(=O)(=O)N2CCOCC2)cc1)Nc1cc(F)ccc1F | -1 | 10 | 0 | 9.0* | 0 | 1 | 5 | 5
O=C1c2cccc3c([N+](=O)[O-])ccc(c23)C(=O)N1c1ccccn1 | -1 | -4 | -2 | 14* | -2 | -3 | -16 | 6.5*
CCCN(CCC)CCCNC(=S)Nc1ccc2nc(N3CCN(CC)CC3)cc(C)c2c1 | -1 | -1 | 1 | 9.4* | 0 | 0 | 7 | 1
COc1ccc(-c2csc(Nc3cccnc3)n2)cc1OC | -1 | 1 | -2 | 0 | -1 | -1 | nt | nt
CC(C)c1ccc2[nH]c3nc(SCC(=O)N4CCOCC4)nnc3c2c1 | -1 | 0 | 0 | 9.7* | 1 | -1 | 4 | 5.8*
Cc1ccccc1NC(=O)COC(=O)c1ccc(S(C)(=O)=O)c([N+](=O)[O-])c1 | -2 | -2 | -2 | 16* | -1 | 0 | 3 | 3
O=C(Nc1c(C(=O)Nc2ccccc2)cnn1-c1ccccc1)c1ccco1 | -1 | -1 | 0 | 9.8* | 1 | 0 | 1 | 0
CC(=O)Oc1ccc(C2=Cc3ccc(OC(C)=O)cc3OC2C)cc1 (configuration not stated) | -1 | 0 | 0 | 8.2* | -1 | -2 | 8.0* | 6.5*
Cc1cccc(OCCN2C(=O)c3ccccc3C2=O)c1 | 0 | 8 | 2 | 9.6* | 2 | 2 | 4 | 5
Cc1ccccc1Cn1cc(NC(=O)c2nn(C)cc2Cl)cn1 | -1 | -2 | -1 | -1 | 1 | 0 | nt | nt
CCCC(=O)Nc1ccc2oc(-c3cncc(Br)c3)nc2c1 | 0 | 7 | 5 | 1 | 2 | 1 | nt | nt
